Over roughly 81,000 sequences, “one-hybrid fitness for binding parS DNA” has its median near -0.17; the highest 2% begin near 0.51. The entries come from a sample that favours the highest values as a whole.

B1: Caulobacter ParB omega fusion; a variant is named by its letters at X, in order, B8GW30 (parent)
chain: MESVVVGEPGMSEGRRGLGRGLSALLGEVDAAPAQAPGEQLGGSREAPIEILQRNPDQPRRTFREEDLEDLSNSIREKGVLQPILVRPSPDTAGEYQIVAGERAWRAAQRAGLKTVPIMVRELDDLAVLEIGIIENVQRADLNVLEEALSYKVLMEKFERTQENIAQTIGKSXSHVANXMRLLXLPDEVQSYLVSGELTAXHARAIAAAADPVALAKQIIEGGLSVRETEALARKAPNLSAGKSKGGRPPRVKDTDTQALESDLSSVLGLDVSIDHRGSTGTLTITYATLEQLDDLCNRLTRGI

In this assay the parent is B1. The experiment in a line: one-hybrid fitness for binding parS DNA (scaled: cognate 1, non-cognate 0); higher = stronger binding. Particulars: with parS DNA site. The essentials:
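On M9-minus-histidine containing 0.1 mM IPTG and 5 mM 3-AT, E. coli USO cells with a HIS3 reporter, site 19 bp from the promoter, grew 48 hours at 37°C to select Caulobacter ParB libraries randomised at four specificity codons. Plasmids from before and after were Illumina-sequenced, with three replicate libraries pooled and variants under 10 reads left out. Fitness is the log change in variant-to-wild-type read ratio, rescaled against cognate and non-cognate.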
With VQYW, the “one-hybrid fitness for binding parS DNA” value is at most 0.2.
On to INEC, for which the “one-hybrid fitness for binding parS DNA” value is at most 0.2.
Consider RQWY, for which the “one-hybrid fitness for binding parS DNA” value worked out at 0.418.
For TEPE, the “one-hybrid fitness for binding parS DNA” value was at most 0.2.
Turning to RSAN, the “one-hybrid fitness for binding parS DNA” value turned out to be 0.426.
In the case of REAC it was at most 0.2.
In the case of RPAC it was at most 0.2; in that of RSAH, 0.226; in that of RCAC, 1.02.
RSAC: the “one-hybrid fitness for binding parS DNA” value is 0.932.
Turning to IILS, the “one-hybrid fitness for binding parS DNA” value is at most 0.2.
In the case of TCRI it was at most 0.2; in that of KHHT, at most 0.2; in that of HMNT, at most 0.2.
Turning to RTIG, the “one-hybrid fitness for binding parS DNA” value is 0.98.
For the variant RTPG, the “one-hybrid fitness for binding parS DNA” value is 0.764.
For the variant RTIF, the “one-hybrid fitness for binding parS DNA” value is 0.233.
Turning to RTPQ, the “one-hybrid fitness for binding parS DNA” value is at most 0.2.
Consider RTPP, for which the “one-hybrid fitness for binding parS DNA” value was at most 0.2.
In the case of RTIK, the “one-hybrid fitness for binding parS DNA” value is at most 0.2.
Then KRWW, with at most 0.2; and KLNR, with at most 0.2.
As to RHAA, the “one-hybrid fitness for binding parS DNA” value was 0.534.
In the case of RHFA it was 0.516; in that of NHAA, at most 0.2; in that of VDYT, at most 0.2.
For the variant NQNT, the “one-hybrid fitness for binding parS DNA” value was at most 0.2.
On to HAPR, for which the “one-hybrid fitness for binding parS DNA” value is at most 0.2.
Take EKTR: the “one-hybrid fitness for binding parS DNA” value is at most 0.2.
Take RHVA: the “one-hybrid fitness for binding parS DNA” value is 0.499.
Consider RFVA, for which the “one-hybrid fitness for binding parS DNA” value was 0.44.
RWVA: the “one-hybrid fitness for binding parS DNA” value worked out at 0.329.
For the variant RCKA, the “one-hybrid fitness for binding parS DNA” value was 0.844.
Turning to PFKA, the “one-hybrid fitness for binding parS DNA” value is at most 0.2.
Then RWYA, with 0.348.
On to RWKA, for which the “one-hybrid fitness for binding parS DNA” value stood at 0.574.
Take RGKA: the “one-hybrid fitness for binding parS DNA” value came out at 0.475.
In the case of DHKA, the “one-hybrid fitness for binding parS DNA” value was at most 0.2.
For RFKA, the “one-hybrid fitness for binding parS DNA” value worked out at 0.571.
With RPKA, the “one-hybrid fitness for binding parS DNA” value was at most 0.2.
In the case of RHKA, the “one-hybrid fitness for binding parS DNA” value stood at 0.692.
In the case of KSVS, the “one-hybrid fitness for binding parS DNA” value was at most 0.2.
On to ATSF, for which the “one-hybrid fitness for binding parS DNA” value is at most 0.2.
With PVTI, the “one-hybrid fitness for binding parS DNA” value is at most 0.2.
In the case of GNRN, the “one-hybrid fitness for binding parS DNA” value was at most 0.2.
With MTHT, the “one-hybrid fitness for binding parS DNA” value was at most 0.2.
In the case of IATE it was at most 0.2; in that of RDKA, at most 0.2; in that of RSKA, 0.716.
For REKA, the “one-hybrid fitness for binding parS DNA” value is at most 0.2.
Turning to QRTQ, the “one-hybrid fitness for binding parS DNA” value was at most 0.2.
As to GFIG, the “one-hybrid fitness for binding parS DNA” value is at most 0.2.
In the case of RLSK it was at most 0.2; in that of RLGT, 0.925; in that of RLRR, at most 0.2.
As to RLWT, the “one-hybrid fitness for binding parS DNA” value is 0.889.
Take RLWP: the “one-hybrid fitness for binding parS DNA” value turned out to be 0.201.
As to RLSM, the “one-hybrid fitness for binding parS DNA” value was 0.329.
Then RLGF, with 0.278; and RLGR, with at most 0.2.
For the variant RLRT, the “one-hybrid fitness for binding parS DNA” value was 0.834.
Then RLWH, with 0.3.
As for RLRM, the “one-hybrid fitness for binding parS DNA” value is 0.376.
For RLST, the “one-hybrid fitness for binding parS DNA” value was determined as 0.939.
With FKLC, the “one-hybrid fitness for binding parS DNA” value is at most 0.2.
On to YRAS, for which the “one-hybrid fitness for binding parS DNA” value amounted to 0.283.
For the variant WVWC, the “one-hybrid fitness for binding parS DNA” value is at most 0.2.
In the case of TRNR it was at most 0.2.
For QCLA, the “one-hybrid fitness for binding parS DNA” value was at most 0.2.

Values taken from a collection of fitness landscapes (doi:10.1016/j.celrep.2020.107928).
